Screening results as filed in PubChem.
This is a sample that favours compounds with a hit; in the whole collection about 3.4% have one here.
MEKK3 PB1 HTS: modulators of MEKK3-MEK5 PB1 binding, primary screen, biochemical, wildtype MEKK3, multiplex bead flow cytometry, Alexa488-MEK5. Mitogen-activated protein kinase kinase kinase 3 (Homo sapiens), Q99759. bead-based flow cytometry, Alexa488-MEK5 binding to MEKK3; actives lie on both sides; 0 = blocked by unlabeled MEK5, 100 = vehicle. binding response (% of control), % at 10 µM. 290,000 compounds, 1.4% hits. AID 1529, 2009;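 active means binding response more than 3 SD above or below the average of its plate-row segment, actives on both sides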;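 further: Alexa488 bead fluorescence after subtracting the streptavidin-only scavenger bead signal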
Target sequence (Q99759 whole entry, looked up): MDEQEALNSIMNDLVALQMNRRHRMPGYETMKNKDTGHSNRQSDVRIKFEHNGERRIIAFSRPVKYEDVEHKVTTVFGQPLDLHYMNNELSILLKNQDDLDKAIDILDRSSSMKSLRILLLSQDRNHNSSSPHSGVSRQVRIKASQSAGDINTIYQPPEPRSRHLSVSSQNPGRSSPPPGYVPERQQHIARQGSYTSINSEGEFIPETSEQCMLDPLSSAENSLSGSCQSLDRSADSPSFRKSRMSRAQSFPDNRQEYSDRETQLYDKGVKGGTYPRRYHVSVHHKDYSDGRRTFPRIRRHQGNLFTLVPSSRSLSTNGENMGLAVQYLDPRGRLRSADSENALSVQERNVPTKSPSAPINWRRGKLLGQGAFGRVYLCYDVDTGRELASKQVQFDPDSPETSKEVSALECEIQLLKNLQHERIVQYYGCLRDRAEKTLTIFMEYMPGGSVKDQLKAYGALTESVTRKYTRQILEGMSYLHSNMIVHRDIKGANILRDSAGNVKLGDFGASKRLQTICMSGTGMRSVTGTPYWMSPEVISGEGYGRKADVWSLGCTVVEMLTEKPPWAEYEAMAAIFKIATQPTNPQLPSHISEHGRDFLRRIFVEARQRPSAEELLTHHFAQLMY
ANO1 activ: TMEM16A chloride channel activators or potentiators, primary screen, cell-based, HTS. Anoctamin-1 (Mus musculus), Q8BHY3. HEK293 TMEM16A/YFP-H148Q/I152L, iodide quench fluorescence; hits give low values. B-score at 10 µM. 340,000 compounds, 0.3% hits. AID 623877, 2012;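 active means fluorescence-ratio B-score plate-corrected deviation score at least 3 library SD below zero, with starting fluorescence score within 5 deviations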;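 further: channel opened by trigger with iodide after compound preincubation; score built on the fluorescence ratio of max minus min over baseline; more negative score means more quench and so TMEM16A activation or potentiation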
MEKK2mut PB1 HTS: MEK5 binding signal on mutant MEKK2 PB1, primary screen, biochemical, multiplex bead flow cytometry, Alexa488-MEK5; percent response, % at 10 µM; AID 1530, 2009; Alexa488-MEK5 binding to MEKK2 mutant; 290,000 compounds, 0.35% hits; in the data active means percent response above about 24%, passing the limit was not always enough
MEKK2 WT-MEK5: modulators of MEK5 binding to wildtype MEKK2, primary screen, biochemical, multiplex bead flow cytometry, Alexa488-MEK5 | 290,000 compounds, 1.1% hits | AID 1531, 2009 | Alexa488-MEK5 binding to MEKK2 WT; actives lie on both sides | binding response (% of control), % at 10 µM; in the data active means binding response below about 67% or above about 130%
NTR1 agonist: agonists of human NTR1, primary screen, imaging, U2OS cells, beta-arrestin-GFP, high content; 330,000 compounds, 0.17% hits; Neurotensin receptor type 1 (Homo sapiens), P30989; AID 493036, 2011; activation, % at 20 µM; NTR1-U2OS beta-arrestin-GFP spot imaging, agonist mode;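 active means activation at or above 40% of the spot to cytoplasm intensity ratio, with at least 20 cells analyzed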
TMEM16A inh: TMEM16A chloride channel inhibitors, primary screen, cell-based, HTS | HEK293 TMEM16A/YFP iodide influx fluorescence, ionomycin | AID 588511, 2011 | 310,000 compounds, 1.2% hits | Anoctamin-1 (Mus musculus), Q8BHY3 | normalized B-score (activity score, 25-100; higher = stronger inhibition) at 10 µM;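 active means ratio plate-corrected score three or more library SD toward inhibition, starting fluorescence score within five deviations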;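 further: score derived from kinetic fluorescence span divided by baseline fluorescence per well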
MEKK2wt confirm: modulators of MEK5 binding to wildtype MEKK2, confirmation, biochemical, single concentration, multiplex bead flow cytometry; AID 1892, 2009; shares compounds with MEKK3 PB1 HTS; binding response (% of control), % at 10 µM; Alexa488-MEK5 binding to MEKK2 WT; actives lie on both sides; 5,900 compounds, 2.4% hits; in the data active means binding response below about 16% or above about 210%; inactive means in between
MEKK2mut-MEK5: mutant MEKK2 PB1-MEK5 binding signal retest – biochemical, single concentration, multiplex bead flow cytometry, confirmation; AID 1893, 2009; Alexa488-MEK5 binding to MEKK2 mutant; 5,900 compounds, 2% hits; percent response, % at 10 µM; shares compounds with MEKK3 PB1 HTS; in the data active means percent response mostly above about 71%, no sharp cut-off; inactive means mostly below about 38%;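 further: higher means compound restores mutant binding toward wildtype level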
MEKK3 confirm: MEKK3 wild-type PB1 binding to MEK5, inhibitors, confirmation, biochemical, bead multiplex flow cytometry, single concentration, wildtype. AID 1894, 2009. Alexa488-MEK5 binding to MEKK3; hits give low values. binding response (% of control), % at 10 µM. shares compounds with MEKK3 PB1 HTS. 5,900 compounds, 1.8% hits;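 active means binding response below 72% of control, or above a set upper limit, though filed actives all read lower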
Hits are given with their value; i = inactive; nt = not tested or not shown; [ ] = another dose, or the depositor's remark.

SMILES	MEKK3 PB1 HTS	ANO1 activ	MEKK2mut PB1 HTS	MEKK2 WT-MEK5	NTR1 agonist	TMEM16A inh	MEKK2wt confirm	MEKK2mut-MEK5	MEKK3 confirm
O=C(N/N=C/c1ccc([N+](=O)[O-])cc1)c1cnccn1	66[inhibitor]	nt	i	i	i	i	i	i	i
Cc1ccc2sc(N(CCCN(C)C)C(=O)CN3C(=O)c4ccccc4C3=O)nc2c1C	i	i	i	150	i	i	i	i	i
Cc1cccc2cc(CN(CCN3CCOCC3)C(=O)Nc3ccccc3F)c(=O)[nH]c12	132.0	i	i	i	i	i	i	i	i
Clc1ccc(CNCCCSc2ncccn2)cc1	i	i	i	i	i	i	nt	nt	nt
CCC(C(=O)NCCC1=CCCCC1)c1ccccc1 (stereo unspecified)	i	i	i	i	i	i	nt	nt	nt
CSc1ccc(CNCCCSc2ncccn2)cc1	i	i	25.0	147.0	i	i	i	i	i
Cc1ccc(NC(=O)CSC2=C(C#N)C(c3ccc4c(c3)OCO4)CC(=O)N2)cc1C (stereo unspecified)	81.0[inhibitor]	i	i	i	i	i	i	i	i
COc1ccc(-n2cc(CNCc3cnc4ccccn34)c(-c3cccc(F)c3)n2)cc1	i	i	59	170	i	i	i	i	i
Cc1c(C(=O)C(=O)N2CCN(C)CC2)c2ccccc2n1C	i	i	i	i	i	i	nt	nt	nt
N#CC1(C#N)C(c2ccccc2)OC23CCCCCC2C1(C#N)C(=N)O3 (stereo unspecified)	i	i	i	i	i	i	nt	nt	nt
N=C1CCCN1CC(=O)c1ccc(Cl)cc1	131.0	i	i	i	i	i	i	i	i
C/C(=N\Nc1cccc(C(=O)O)c1)c1ccc(Cl)s1	i	i	i	i	i	i	nt	nt	nt
C=CCc1ccccc1OCC(O)CN1CCN(CCN2C(=O)c3cccc4cccc(c34)C2=O)CC1 (stereo unspecified)	i	i	i	193	i	i	i	i	i
COC(=O)[C@]1(C)N[C@H](c2ccc(-c3cccc(Cl)c3)cc2)[C@@H]2C(=O)N(C)C(=O)[C@@H]21	nt	i	nt	nt	i	nt	nt	nt	nt
CC(Sc1ccc(Cl)cc1)C(=O)NCC(c1ccco1)N1CCCCC1 (stereo unspecified)	nt	i	nt	nt	i	i	nt	nt	nt
Cc1ccc(C(=O)Nc2ccc(Br)c(C(F)(F)F)c2)cc1	i	i	i	170	i	100	i	i	i
O=C(Nc1ccc(-c2noc(-c3ccccc3F)n2)cc1)c1cccs1	i	i	i	i	i	i	nt	nt	nt
O=c1[nH]c(SCc2ccccc2[N+](=O)[O-])nc2nc[nH]c12	45.0[inhibitor]	i	i	i	i	i	i	i	i
CN(c1ccccc1)S(=O)(=O)c1cccc(C(=O)OCC(=O)NCCCN2CCCC2=O)c1	i	i	i	i	i	i	nt	nt	nt
CCn1cc(/C=C(\NC(=O)c2ccccc2Cl)C(=O)N2CCN(C)CC2)c2ccccc21	i	i	i	i	i	nt	nt	nt	nt
Cc1cc(-c2nnc(CCC(=O)NCCc3ccccc3F)o2)no1	i	i	i	i	i	i	nt	nt	nt
O=C(Nc1nc(-c2ccccc2)c(C(=O)c2ccccc2)s1)c1ccc(S(=O)(=O)N2CCCC2)cc1	135	i	i	i	i	i	i	i	i
COc1cc(NC(=O)CCc2nnc3ccc(N4CCN(C)CC4)nn23)cc(OC)c1	i	i	i	i	i	i	nt	nt	nt
C=CCNc1nc(N)c([N+](=O)[O-])c(NCCO)n1	i	i	i	i	i	i	nt	nt	nt
CCCCNC(=O)C1CCN(c2nc(OC)nc(OC)n2)CC1	124	i	i	i	i	i	i	i	i
SMILES	MEKK3 PB1 HTS	ANO1 activ	MEKK2mut PB1 HTS	MEKK2 WT-MEK5	NTR1 agonist	TMEM16A inh	MEKK2wt confirm	MEKK2mut-MEK5	MEKK3 confirm
CC(=O)C(=Nc1ccccc1Cl)NNc1ccc(Cl)cc1	i	i	i	i	i	i	nt	nt	nt
CC(=O)c1ccc(N2CCN(C(=O)Nc3ccc(F)cc3)CC2)cc1	i	i	i	i	i	i	nt	nt	nt
CCCN1CC(O)=C(C#N)C1=O	i	i	i	i	i	i	nt	nt	nt
CN(C)C(=O)C(CCN1CCC(O)(c2ccc(Cl)cc2)CC1)(c1ccccc1)c1ccccc1	i	i	i	150	i	i	i	i	i
Fc1cccc(Nc2nc(Cl)nc(Cl)n2)c1	3.0[inhibitor]	i	i	3.0[inhibitor]	i	i	i	i	i
COc1ccccc1NC(=O)COC(=O)C1CCCC1	nt	i	nt	nt	i	nt	nt	nt	nt
CN(CC(=O)Nc1ccc(Cl)cc1)CC(=O)Nc1ccc(F)c(F)c1F	131	i	i	i	i	i	i	i	i
CCOC(=O)C(NC(=O)CCl)(Nc1sc(C)c(CC)c1C#N)C(F)(F)F (stereo unspecified)	147	i	i	i	i	i	i	i	i
CCN1CCN(Cc2ccc(NC(=O)c3ccc(C)c(NC(=O)c4cccc(-c5cn[nH]c(=O)c5)c4)c3)cc2C(F)(F)F)CC1	i	i	29	169	i	i	i	i	i
O=C(/C=C/c1cccc([N+](=O)[O-])c1)NCCSCc1ccc(Cl)cc1Cl	130	i	i	i	i	i	i	i	i
COCCNC(=O)CN(C)S(=O)(=O)c1ccc2c(c1)OCCO2	7.0[inhibitor]	i	i	11[inhibitor]	i	i	i	i	i
COc1ccc(CCNC(=O)CC2SC(=NCCC(C)C)NC2=O)cc1OC (stereo unspecified)	150	i	i	i	i	i	i	i	i
CC(C)=N/N=C(\c1cccc([N+](=O)[O-])c1)C12CN3CN(CN(C3)C1)C2	i	i	i	i	i	i	nt	nt	nt
